Assay outcomes deposited in PubChem by The Scripps Research Institute Molecular Screening Center.
TEAD-YAP inh: TEAD-YAP interaction inhibition, primary screen, TEAD-YAP interaction inhibitor project, luminescence, HEK-TIYL cells | AID 1259422, 2018 | TEAD-Gal4/YAP UAS-luciferase luminescence | inhibition, % at 9.12 µM | 640,000 tested, 1.4% active; in the data active means inhibition above about 32%
GPR151 activ: activators of human GPR151, primary screen, cell-based, PathHunter beta-arrestin, luminescence | PathHunter beta-arrestin GPR151 cells | 650,000 tested, 1% active | AID 1508602, 2020 | activation, % at 11.2 µM; in the data active means activation above about 4.9%
Target sequence (Q8TDV0 whole entry, looked up): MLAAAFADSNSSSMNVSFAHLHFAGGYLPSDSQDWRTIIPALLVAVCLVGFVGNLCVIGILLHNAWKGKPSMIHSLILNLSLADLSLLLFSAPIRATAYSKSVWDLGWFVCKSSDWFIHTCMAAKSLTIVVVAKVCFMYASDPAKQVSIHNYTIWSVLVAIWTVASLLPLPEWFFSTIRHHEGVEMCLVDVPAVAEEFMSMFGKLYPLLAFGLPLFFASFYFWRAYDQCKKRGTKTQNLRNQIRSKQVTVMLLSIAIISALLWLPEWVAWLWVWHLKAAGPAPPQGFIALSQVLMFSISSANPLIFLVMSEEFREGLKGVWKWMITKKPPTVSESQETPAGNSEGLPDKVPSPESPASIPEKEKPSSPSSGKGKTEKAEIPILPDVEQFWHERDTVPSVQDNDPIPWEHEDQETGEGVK
FBW7 act: FBW7 E3 ligase activators, primary screen, biochemical, AlphaScreen, human; F-box/WD repeat-containing protein 7 (Homo sapiens), Q969H0; normalized activity (activation), % at 26.1 µM; 650,000 tested, 0.13% active; AlphaScreen FBW7–phospho-cyclin E peptide binding, activator screen; AID 1259310, 2017; in the data active means normalized activity above about 1.9%;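 further: purified mutant Fbw7 with reduced substrate affinity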
MITF primary: MITF inhibitors, primary screen, biochemical, AlphaScreen, human | Microphthalmia-associated transcription factor (Homo sapiens), O75030 | AlphaScreen MITF homodimerization, bead proximity signal | inhibition, % at 2.6 µM | 650,000 tested, 0.91% active; in the data active means inhibition above about 50%
Of the large screens only hits and unclear results are named; the others gave an inactive call. This is a sample that favours compounds with a hit; in the whole collection about 3.5% have one here.

CCN(CC)CCCNc1nc2cc(OC)c(OC)cc2c2nc(-c3ccccc3)nn12	TEAD-YAP inh 32
CCC(=O)NNC(=O)CSc1nnc2c3c(C)c(C)sc3nc(C(C)C)n12	none
N[C@H](Cc1ccc(F)cc1)c1nc2ccc(-c3cn[nH]c3)cc2c(=O)[nH]1	TEAD-YAP inh 81
C=CCNC(=O)c1ccccc1N(Cc1ccccc1)S(=O)(=O)c1ccc(OC)cc1	TEAD-YAP inh 55
CC(C)c1ccc(OCc2cccc(C(=O)NCCN(C)C)c2)cc1	TEAD-YAP inh 85.6
O=C(CCl)N1CCc2ccccc2C1	none
COc1ccc(-n2ncc3c(N4CCCCC4)ncnc32)cc1	TEAD-YAP inh 90.8
Cc1nc(NCc2ccco2)c2c3c(sc2n1)CCCC3	none
CCOC(=O)C(=O)Nc1sc(C(=O)Nc2cccc([N+](=O)[O-])c2)c(C)c1C(=O)OC	none
O=C(O)c1cc(N2C(=O)/C(=C\c3ccco3)SC2=S)ccc1O	MITF primary 81.2
O=C(O)CCCCN1C(=O)CSC1=S	TEAD-YAP inh 38
CN1CCc2cc(C(CNC(=O)Nc3cccc(Cl)c3)N(C)C)ccc21 (stereo unspecified)	TEAD-YAP inh 49
COc1nc(NCCCN2CCCC2=O)nc(-c2ccc(C(=O)N3CCN(C)CC3)cc2)n1	none
COc1cc2nc(Nc3ccnn3C)nc(Nc3cc(OC)c(OC)c(OC)c3)c2cc1OC	TEAD-YAP inh 64
O=C(Nc1c[nH]c(=O)[nH]c1=O)c1cccc(N2C(=O)c3ccc([N+](=O)[O-])cc3C2=O)c1	none
COc1ccc(Br)cc1/C=C/C(=O)c1ccco1	TEAD-YAP inh 61
CCOc1ccc(-n2c(=S)sc3c(=O)[nH]c(SCC(=O)NCc4ccco4)nc32)cc1	none
O=C(Nc1ccccc1F)c1ccc(S(=O)(=O)N2CCc3ccccc3C2)cc1	TEAD-YAP inh 40.3
Cn1cc(/C=C2/NC(=O)N(CC(=O)Nc3ccc4c(c3)OCO4)C2=O)c2ccccc21	none
c1ccc(-c2ccc(-c3nc(-c4ccccn4)no3)cc2)cc1	TEAD-YAP inh 95
CCc1ccc(-c2cc(C(=O)N3CCN(Cc4ccccc4)CC3)c3ccccc3n2)cc1	TEAD-YAP inh 65
CCc1cc(OCCN2C(=O)NC(C)(C)C2=O)ccc1Cl	none
COc1ccc(S(=O)(=O)N2CCOc3ccccc32)cc1	TEAD-YAP inh 48.5
CCOC(=O)NC(Nc1nc(C2CC2)cs1)(C(=O)OCC)C(F)(F)F (stereo unspecified)	none
COc1ccc(/C=C2\SC(=Nc3cccc(C)c3C)NC2=O)c(OC)c1	none
COc1ccc(NC(=O)C2CCCN(S(=O)(=O)c3ccc4c(c3)oc(=O)n4C)C2)cc1 (stereo unspecified)	none
CC(=O)c1cccc(Nc2nc(=S)[nH]c3ccccc23)c1	TEAD-YAP inh 61
O=C(Nc1cccc([N+](=O)[O-])c1)c1cccc(S(=O)(=O)Nc2ccccc2C(=O)O)c1	none
COc1ccccc1N1CCN(C(=O)c2cc(OC)c(OC)c(OC)c2)CC1	TEAD-YAP inh 64
O=C(NCCCN1CCOCC1)c1ccc([N+](=O)[O-])cc1	none
Cc1c(O)ccc2c(CN3CCCCCC3)cc(=O)oc12	none
C=CCNC(=O)c1cc(-c2cccc(O)c2)on1	TEAD-YAP inh 34.1
Cc1cccc(C(=O)N(CCCO)Cc2cc3cc4c(cc3[nH]c2=O)OCO4)c1	none
CCN(CC)c1ccc2cc(-c3nc(-c4ccc(-c5ccccc5)cc4)cs3)c(=N)oc2c1	none
O=C1C(Cl)=C(NCCN2CCCCC2)C(=O)c2ccccc21	TEAD-YAP inh 40.6
CN1CCN(c2ccnc3c(-c4ccc(O)cc4)cnn23)CC1	TEAD-YAP inh 43, MITF primary 78
COc1ccc(S(=O)(=O)N(CCc2ccccc2)CC(=O)Nc2cccc(Cl)c2C)cc1	none
COCCN=c1scc(-c2ccccc2)n1/N=C1\CCc2ccccc21	TEAD-YAP inh 72
CC1=C(C#N)C(=O)NC(=O)/C1=C\c1ccc(-c2ccc(S(=O)(=O)O)cc2)o1	MITF primary 59
CC(C)c1ccc2nc3sc(C(=O)Nc4nccs4)c(N)c3cc2c1	TEAD-YAP inh 65.7
CC(C)c1ccc(N/C=C/C(=O)c2ccco2)cc1	TEAD-YAP inh 78.1
CC(C)(C)C(=O)N1CCN(Cc2nc3ccccc3n2Cc2ccccc2)CC1	none
CC(C)OC(=O)c1c(NC(=O)C2c3ccccc3Oc3ccccc32)sc2c1CCCCC2	none
Cc1cc(C)nc(SCC(=O)Nc2ccnc3ccccc23)n1	TEAD-YAP inh 41
CCOC(=O)c1cnc2c(OC)cccc2c1NCCc1ccccc1	none
Cc1cnc(Nc2ccncn2)nc1NCCc1ccc(O)cc1	none
CC1=NN(c2cccc(Cl)c2)C(=O)/C1=C/c1cc2c(cc1Cl)OCO2	none
O=C(NC1CC1)c1ccc(-c2nc(NCc3nc4ccccc4[nH]3)c3ncn(-c4ccsc4)c3n2)cc1	TEAD-YAP inh 87
Cc1nc2cc(-c3nc4ccccc4s3)ccc2n1-c1ccccc1	TEAD-YAP inh 59.1
Cc1noc(C)c1-c1nc(Nc2ccc(N3CCOCC3)cc2)c2ncn(C3CCCCC3)c2n1	none
Oc1ccc(CCNc2nc(Nc3ccccn3)nc3c2ncn3-c2ccccc2)cc1	TEAD-YAP inh 34
CCN1CCN(c2c(Cl)cccc2NC(=O)c2cccc3ccccc23)CC1	TEAD-YAP inh 35
COc1ccc(-c2cc(C(F)(F)F)n3nc(C(=O)NC45CC6CC(CC(C6)C4)C5)cc3n2)cc1	none
CCC1CCCCN1C(=O)c1sc2ncn(Cc3ccccc3F)c(=O)c2c1C (stereo unspecified)	none
O=C(Cc1ccc(F)cc1)Nc1c2c(nn1-c1ccc(F)cc1)CSC2	none
COC(=O)c1sc(NC(=O)c2sc3ccccc3c2Cl)nc1C	none
Cc1csc(NC(=O)CCN2C(=O)/C(=C/C=C/c3ccccc3)SC2=S)n1	MITF primary 61
COc1ccc(CN2CCN(Cc3cc(OC)c4c(c3)OCO4)CC2)cc1OC	none
CCC(C)n1c(SCc2ccccc2Cl)nc2ccsc2c1=O (stereo unspecified)	TEAD-YAP inh 51
Cc1cc(C)n2nc(C(=O)Nc3nc4ccc(S(N)(=O)=O)cc4s3)nc2n1	none
COc1ccc2cc3c(N)[nH]nc3nc2c1	TEAD-YAP inh 80
COc1ccccc1-n1cc(CNC(=O)CCc2nnc(C3CCCCC3)o2)cn1	none
COc1cc(/C=N/NC(=O)c2cc(OC)c(OC)c(OC)c2)cc(OC)c1O	TEAD-YAP inh 56
Cc1ccc(/C(O)=C2/C(=O)C(=O)N(CCCC(=O)O)C2c2ccc(F)cc2)cc1 (stereo unspecified)	none
COC(=O)c1c(-c2ccc(C)c(C)c2)csc1NC(=O)CCCC(=O)O	TEAD-YAP inh 33
Cc1nc(C)n(-c2ccc(Nc3cc(-c4cnn(C)c4)ccn3)cc2)n1	none
Cc1cc(Cl)ccc1OCC(=O)Nc1nccs1	TEAD-YAP inh 65.2
Cc1ccc(-c2n[nH]c3c2C(c2ccccc2F)N(c2ccccc2)C3=O)cc1 (stereo unspecified)	TEAD-YAP inh 48
Cc1cc(/C=c2\sc3nc4ccccc4n3c2=O)c(C)n1C1CCCC1	TEAD-YAP inh 70
c1ccc(Nc2nc(Nc3cccnc3)nc3c2ncn3-c2ccccc2)cc1	TEAD-YAP inh 34
Cc1ccc(S(=O)(=O)N2CCOC2CNC(=O)C(=O)NCc2ccccn2)cc1 (stereo unspecified)	none
Cc1ccc2sc(-c3ccc(N)cc3)nc2c1	TEAD-YAP inh 87
O=C(O)CCCC(=O)Nc1nc(-c2ccccc2)cs1	none
O=C(Nc1ccc([N+](=O)[O-])cc1)c1cccc(S(=O)(=O)Nc2cccc(F)c2)c1	TEAD-YAP inh 33
O=C(OCc1ccc(Br)cc1)c1ccc(O)cc1	none
CC1(C)Cc2c(cnn2-c2ccc(Cl)cc2)-c2nc3ccccc3nc21	none
CCCCCCC1CC(=O)N(Cc2ccc(C(=O)OC)cc2)C(=O)N1 (stereo unspecified)	none
